The source of these data is ChEMBL document CHEMBL1961873, “Compounds: GSK PKIS; Assays: Nanosyn kinase panel” (2012).

Test [1] has as its target T1, Serine/threonine-protein kinase D2 (Homo sapiens) (UniProt Q9BZL6).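 Also: mean value of PRKD2 inhibition, from the GSK PKIS screening panel.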
T1 sequence (whole entry): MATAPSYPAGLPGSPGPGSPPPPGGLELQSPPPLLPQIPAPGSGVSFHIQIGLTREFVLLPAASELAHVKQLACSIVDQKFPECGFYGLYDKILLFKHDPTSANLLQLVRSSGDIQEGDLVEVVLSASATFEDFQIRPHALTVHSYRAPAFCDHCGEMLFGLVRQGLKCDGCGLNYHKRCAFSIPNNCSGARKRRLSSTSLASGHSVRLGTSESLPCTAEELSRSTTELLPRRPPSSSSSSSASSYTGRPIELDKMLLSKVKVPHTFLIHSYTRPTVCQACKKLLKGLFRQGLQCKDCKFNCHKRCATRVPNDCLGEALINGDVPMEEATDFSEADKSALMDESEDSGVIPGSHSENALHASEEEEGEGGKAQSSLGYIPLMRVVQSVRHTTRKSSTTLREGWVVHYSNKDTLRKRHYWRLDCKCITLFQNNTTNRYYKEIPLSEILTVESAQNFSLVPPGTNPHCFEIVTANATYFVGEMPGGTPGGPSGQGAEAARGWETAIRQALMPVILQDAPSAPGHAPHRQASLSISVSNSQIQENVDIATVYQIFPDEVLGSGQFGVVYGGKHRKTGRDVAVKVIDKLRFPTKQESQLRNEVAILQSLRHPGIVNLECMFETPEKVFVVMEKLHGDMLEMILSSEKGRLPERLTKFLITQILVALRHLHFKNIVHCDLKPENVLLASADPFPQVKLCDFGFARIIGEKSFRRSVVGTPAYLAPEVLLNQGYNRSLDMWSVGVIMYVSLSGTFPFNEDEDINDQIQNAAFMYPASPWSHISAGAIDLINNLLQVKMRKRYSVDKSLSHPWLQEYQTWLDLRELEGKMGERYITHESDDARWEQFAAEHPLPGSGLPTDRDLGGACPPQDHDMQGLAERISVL
The note with it: at 1 µM.

Test [2] concerns the target T2, Serine/threonine-protein kinase D3 (Homo sapiens) (UniProt O94806).
T2 sequence (whole entry): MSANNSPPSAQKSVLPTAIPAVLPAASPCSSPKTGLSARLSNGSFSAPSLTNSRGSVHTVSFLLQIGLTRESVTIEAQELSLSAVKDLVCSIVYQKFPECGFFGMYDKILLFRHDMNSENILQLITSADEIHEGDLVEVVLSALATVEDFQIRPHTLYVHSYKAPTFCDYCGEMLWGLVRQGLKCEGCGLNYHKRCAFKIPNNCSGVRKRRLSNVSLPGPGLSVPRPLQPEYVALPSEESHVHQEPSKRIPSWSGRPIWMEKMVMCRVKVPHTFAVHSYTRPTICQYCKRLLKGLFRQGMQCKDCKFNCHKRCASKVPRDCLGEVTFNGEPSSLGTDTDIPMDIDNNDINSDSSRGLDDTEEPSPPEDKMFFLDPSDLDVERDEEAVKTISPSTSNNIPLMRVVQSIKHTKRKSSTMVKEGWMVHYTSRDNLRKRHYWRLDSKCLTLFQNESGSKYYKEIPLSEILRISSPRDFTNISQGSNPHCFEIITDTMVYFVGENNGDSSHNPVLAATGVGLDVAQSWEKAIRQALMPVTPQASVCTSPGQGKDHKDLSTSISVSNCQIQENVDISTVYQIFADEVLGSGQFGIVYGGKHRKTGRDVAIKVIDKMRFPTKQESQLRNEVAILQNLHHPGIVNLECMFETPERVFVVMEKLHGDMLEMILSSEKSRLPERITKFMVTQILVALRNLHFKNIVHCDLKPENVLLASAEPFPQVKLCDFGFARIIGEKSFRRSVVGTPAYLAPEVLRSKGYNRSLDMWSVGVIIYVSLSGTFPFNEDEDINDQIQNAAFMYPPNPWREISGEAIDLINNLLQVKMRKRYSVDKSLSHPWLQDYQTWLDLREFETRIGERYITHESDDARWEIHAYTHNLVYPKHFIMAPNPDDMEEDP
The note with it: at 0.1 µM.

Test [3] concerns the target T2, Serine/threonine-protein kinase D3 (Homo sapiens). The note with it: at 1 µM.
The target in test [4] is T3, cGMP-dependent protein kinase 1 (Homo sapiens) (UniProt Q13976).
T3 sequence (whole entry): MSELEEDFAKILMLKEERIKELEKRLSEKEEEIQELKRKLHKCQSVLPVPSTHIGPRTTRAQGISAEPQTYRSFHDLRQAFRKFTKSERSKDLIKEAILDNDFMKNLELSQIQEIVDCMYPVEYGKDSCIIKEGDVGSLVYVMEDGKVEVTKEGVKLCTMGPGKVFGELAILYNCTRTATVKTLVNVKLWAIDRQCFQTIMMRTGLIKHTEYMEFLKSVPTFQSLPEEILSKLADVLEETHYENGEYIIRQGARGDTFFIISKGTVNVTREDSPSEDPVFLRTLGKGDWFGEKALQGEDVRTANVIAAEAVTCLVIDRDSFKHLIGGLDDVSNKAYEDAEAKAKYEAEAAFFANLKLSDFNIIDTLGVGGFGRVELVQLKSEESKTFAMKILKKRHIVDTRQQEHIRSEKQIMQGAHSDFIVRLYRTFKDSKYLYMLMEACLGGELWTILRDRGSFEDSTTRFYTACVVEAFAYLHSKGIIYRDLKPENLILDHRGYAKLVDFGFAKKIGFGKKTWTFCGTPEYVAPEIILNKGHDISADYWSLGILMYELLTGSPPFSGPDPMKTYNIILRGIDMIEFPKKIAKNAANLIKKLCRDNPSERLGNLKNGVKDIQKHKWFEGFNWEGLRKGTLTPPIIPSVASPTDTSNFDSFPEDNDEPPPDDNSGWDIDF
To be noted: at 0.1 µM.

The target of test [5] is T3, cGMP-dependent protein kinase 1 (Homo sapiens). To be noted: at 1 µM.
For test [6], the target named is T4, cGMP-dependent protein kinase 2 (Homo sapiens) (UniProt Q13237).
T4 sequence (whole entry): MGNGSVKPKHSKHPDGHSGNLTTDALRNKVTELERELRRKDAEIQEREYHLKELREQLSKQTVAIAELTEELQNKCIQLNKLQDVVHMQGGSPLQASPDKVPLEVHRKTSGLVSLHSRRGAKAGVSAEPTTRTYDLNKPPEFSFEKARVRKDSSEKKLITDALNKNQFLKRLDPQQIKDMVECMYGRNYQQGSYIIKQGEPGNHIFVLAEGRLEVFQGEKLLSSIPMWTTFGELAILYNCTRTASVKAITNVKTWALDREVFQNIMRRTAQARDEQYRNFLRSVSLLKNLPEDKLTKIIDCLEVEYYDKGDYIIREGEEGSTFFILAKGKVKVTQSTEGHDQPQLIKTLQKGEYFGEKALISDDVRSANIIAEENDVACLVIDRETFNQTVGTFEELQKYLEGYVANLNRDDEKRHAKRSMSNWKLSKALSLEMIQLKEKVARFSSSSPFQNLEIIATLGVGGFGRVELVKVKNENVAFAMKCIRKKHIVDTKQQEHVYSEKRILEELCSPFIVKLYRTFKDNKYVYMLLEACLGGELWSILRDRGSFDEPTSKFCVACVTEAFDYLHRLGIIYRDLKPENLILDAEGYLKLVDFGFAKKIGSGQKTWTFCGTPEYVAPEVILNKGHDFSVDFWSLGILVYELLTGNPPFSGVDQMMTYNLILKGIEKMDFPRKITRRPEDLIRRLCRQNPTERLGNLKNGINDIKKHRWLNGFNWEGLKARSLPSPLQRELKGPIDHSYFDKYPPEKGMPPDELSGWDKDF
The note with it: at 0.1 µM.

Test [7] addresses T4, cGMP-dependent protein kinase 2 (Homo sapiens). To be noted: at 1 µM.
Test [8] deals with T5, cAMP-dependent protein kinase catalytic subunit PRKX (Homo sapiens) (UniProt P51817).
T5 sequence (whole entry): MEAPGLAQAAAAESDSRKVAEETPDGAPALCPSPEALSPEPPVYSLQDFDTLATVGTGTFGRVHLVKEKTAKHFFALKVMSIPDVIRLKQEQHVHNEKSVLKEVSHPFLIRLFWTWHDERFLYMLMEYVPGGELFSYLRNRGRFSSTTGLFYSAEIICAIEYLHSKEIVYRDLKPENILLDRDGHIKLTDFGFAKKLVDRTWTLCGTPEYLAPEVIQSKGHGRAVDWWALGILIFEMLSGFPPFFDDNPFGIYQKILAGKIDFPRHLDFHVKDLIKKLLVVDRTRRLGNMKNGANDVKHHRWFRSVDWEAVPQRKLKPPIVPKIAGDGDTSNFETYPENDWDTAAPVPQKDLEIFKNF
The note with it: at 0.1 µM.

Test [9] deals with T5, cAMP-dependent protein kinase catalytic subunit PRKX (Homo sapiens). To be noted: at 1 µM.
The target of test [10] is Rho-associated protein kinase 1 (Homo sapiens) (UniProt Q13464). The note with it: at 0.1 µM.
Test [11] has the same target. The note with it: at 1 µM.
Test [12] has as its target Rho-associated protein kinase 2 (Homo sapiens) (UniProt O75116). The note with it: at 0.1 µM.
Test [13] shares this target. To be noted: at 1 µM.
The target of test [14] is Ribosomal protein S6 kinase alpha-1 (Homo sapiens) (UniProt Q15418). The note with it: at 0.1 µM.
The target is the same in test [15]. The note with it: at 1 µM.
The target of test [16] is Ribosomal protein S6 kinase alpha-3 (Homo sapiens) (UniProt P51812). The note with it: at 0.1 µM.
Test [17] has the same target. To be noted: at 1 µM.
Test [18] addresses Ribosomal protein S6 kinase alpha-2 (Homo sapiens) (UniProt Q15349). To be noted: at 0.1 µM.
Test [19] has the same target. The note with it: at 1 µM.
In test [20] the target is Ribosomal protein S6 kinase alpha-6 (Homo sapiens) (UniProt Q9UK32). The note with it: at 0.1 µM.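 Also: reported value is the mean inhibition of RSK4, from the GSK PKIS kinase inhibitor screen.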
Chain of Ribosomal protein S6 kinase alpha-6 (Homo sapiens) (Q9UK32 whole entry): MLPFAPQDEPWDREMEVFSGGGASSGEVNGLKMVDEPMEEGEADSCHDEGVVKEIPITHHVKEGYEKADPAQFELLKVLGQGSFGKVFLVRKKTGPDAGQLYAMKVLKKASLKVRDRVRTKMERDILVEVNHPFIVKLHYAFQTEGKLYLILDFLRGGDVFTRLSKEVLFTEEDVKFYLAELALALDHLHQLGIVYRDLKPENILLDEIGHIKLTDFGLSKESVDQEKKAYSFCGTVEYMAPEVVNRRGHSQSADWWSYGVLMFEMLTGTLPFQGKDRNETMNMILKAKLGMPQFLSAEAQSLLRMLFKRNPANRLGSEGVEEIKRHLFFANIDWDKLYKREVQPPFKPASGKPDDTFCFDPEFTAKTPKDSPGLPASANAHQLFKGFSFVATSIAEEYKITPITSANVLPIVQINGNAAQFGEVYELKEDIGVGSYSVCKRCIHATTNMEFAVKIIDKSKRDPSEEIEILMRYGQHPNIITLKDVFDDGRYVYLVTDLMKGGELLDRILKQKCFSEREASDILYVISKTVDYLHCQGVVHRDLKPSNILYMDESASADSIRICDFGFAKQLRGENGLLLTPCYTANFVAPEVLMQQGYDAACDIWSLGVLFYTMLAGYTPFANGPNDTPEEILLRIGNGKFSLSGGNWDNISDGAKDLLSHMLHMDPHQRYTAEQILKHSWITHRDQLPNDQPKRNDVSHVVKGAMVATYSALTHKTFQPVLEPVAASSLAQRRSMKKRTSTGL

Chain of Ribosomal protein S6 kinase alpha-2 (Homo sapiens) (Q15349 whole entry): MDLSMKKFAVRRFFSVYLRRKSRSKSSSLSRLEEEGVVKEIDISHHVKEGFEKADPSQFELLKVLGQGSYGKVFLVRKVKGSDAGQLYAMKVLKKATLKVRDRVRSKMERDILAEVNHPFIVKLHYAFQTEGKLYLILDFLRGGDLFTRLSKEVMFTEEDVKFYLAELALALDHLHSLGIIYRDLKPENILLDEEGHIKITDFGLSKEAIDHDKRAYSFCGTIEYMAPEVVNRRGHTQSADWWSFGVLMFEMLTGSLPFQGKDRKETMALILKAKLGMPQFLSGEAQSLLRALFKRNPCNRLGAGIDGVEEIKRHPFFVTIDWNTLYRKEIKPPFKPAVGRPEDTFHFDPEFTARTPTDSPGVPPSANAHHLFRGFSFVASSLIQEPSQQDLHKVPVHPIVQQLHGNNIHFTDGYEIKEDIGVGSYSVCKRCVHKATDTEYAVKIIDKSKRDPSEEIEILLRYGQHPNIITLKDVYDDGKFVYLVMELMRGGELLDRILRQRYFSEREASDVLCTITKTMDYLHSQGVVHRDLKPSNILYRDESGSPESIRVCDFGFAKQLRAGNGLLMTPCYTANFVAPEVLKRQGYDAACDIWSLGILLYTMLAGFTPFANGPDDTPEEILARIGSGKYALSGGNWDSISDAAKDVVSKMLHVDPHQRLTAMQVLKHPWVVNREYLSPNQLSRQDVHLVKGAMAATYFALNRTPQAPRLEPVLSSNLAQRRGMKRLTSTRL
Chain of Ribosomal protein S6 kinase alpha-1 (Homo sapiens) (Q15418 whole entry): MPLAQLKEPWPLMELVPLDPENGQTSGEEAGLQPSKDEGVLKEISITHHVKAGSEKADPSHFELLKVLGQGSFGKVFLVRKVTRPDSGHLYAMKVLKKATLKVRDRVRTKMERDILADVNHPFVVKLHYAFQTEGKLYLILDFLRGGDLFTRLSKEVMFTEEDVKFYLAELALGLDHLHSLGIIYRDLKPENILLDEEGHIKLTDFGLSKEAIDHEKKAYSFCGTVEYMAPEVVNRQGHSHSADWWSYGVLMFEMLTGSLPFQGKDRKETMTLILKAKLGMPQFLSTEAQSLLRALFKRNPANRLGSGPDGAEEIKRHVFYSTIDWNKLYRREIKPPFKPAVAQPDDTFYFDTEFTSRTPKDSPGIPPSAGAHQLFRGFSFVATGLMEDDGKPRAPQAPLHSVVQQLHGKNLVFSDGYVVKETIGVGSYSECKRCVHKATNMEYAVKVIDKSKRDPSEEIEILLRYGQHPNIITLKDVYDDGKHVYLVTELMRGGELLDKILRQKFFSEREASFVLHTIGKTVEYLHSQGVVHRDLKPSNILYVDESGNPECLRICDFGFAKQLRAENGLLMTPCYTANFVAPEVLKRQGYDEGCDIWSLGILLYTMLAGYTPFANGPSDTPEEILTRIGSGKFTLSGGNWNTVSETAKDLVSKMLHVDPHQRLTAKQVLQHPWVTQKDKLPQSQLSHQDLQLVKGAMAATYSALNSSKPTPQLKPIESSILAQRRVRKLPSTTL
Chain of Rho-associated protein kinase 1 (Homo sapiens) (Q13464 2-1354 limits assumed): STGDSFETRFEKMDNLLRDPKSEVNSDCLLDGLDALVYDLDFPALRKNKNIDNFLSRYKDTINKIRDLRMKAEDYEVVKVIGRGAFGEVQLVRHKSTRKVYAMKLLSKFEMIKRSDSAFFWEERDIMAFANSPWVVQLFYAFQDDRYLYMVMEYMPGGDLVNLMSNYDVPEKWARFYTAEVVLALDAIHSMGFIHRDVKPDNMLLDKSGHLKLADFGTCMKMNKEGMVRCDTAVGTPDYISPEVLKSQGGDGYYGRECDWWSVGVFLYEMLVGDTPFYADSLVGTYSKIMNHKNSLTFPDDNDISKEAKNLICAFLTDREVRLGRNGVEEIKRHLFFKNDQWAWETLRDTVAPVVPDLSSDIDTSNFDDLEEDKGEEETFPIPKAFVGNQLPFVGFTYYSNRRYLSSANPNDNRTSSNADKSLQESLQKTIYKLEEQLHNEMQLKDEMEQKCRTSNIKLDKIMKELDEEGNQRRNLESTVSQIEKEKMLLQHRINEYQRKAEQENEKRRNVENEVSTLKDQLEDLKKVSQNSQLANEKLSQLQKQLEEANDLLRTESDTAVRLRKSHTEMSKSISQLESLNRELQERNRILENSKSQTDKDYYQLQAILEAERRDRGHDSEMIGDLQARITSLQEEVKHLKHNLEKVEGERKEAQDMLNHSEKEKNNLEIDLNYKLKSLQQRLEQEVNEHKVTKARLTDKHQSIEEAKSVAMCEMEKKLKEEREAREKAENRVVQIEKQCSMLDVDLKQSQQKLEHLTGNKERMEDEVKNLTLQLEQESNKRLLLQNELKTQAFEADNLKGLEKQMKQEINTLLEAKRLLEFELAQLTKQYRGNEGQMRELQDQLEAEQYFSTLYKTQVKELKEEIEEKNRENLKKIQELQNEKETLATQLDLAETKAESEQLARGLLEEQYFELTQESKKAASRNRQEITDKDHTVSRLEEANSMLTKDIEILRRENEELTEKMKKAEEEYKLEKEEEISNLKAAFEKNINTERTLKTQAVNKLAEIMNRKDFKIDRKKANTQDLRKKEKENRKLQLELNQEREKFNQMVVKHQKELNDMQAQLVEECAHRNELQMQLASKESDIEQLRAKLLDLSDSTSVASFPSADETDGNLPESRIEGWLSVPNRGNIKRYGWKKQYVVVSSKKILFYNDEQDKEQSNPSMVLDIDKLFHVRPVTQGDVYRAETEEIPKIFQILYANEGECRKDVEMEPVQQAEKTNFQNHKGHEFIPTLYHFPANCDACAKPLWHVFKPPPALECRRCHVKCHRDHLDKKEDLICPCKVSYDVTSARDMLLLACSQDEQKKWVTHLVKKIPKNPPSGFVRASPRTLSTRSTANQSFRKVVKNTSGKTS
Chain of Ribosomal protein S6 kinase alpha-3 (Homo sapiens) (P51812 whole entry): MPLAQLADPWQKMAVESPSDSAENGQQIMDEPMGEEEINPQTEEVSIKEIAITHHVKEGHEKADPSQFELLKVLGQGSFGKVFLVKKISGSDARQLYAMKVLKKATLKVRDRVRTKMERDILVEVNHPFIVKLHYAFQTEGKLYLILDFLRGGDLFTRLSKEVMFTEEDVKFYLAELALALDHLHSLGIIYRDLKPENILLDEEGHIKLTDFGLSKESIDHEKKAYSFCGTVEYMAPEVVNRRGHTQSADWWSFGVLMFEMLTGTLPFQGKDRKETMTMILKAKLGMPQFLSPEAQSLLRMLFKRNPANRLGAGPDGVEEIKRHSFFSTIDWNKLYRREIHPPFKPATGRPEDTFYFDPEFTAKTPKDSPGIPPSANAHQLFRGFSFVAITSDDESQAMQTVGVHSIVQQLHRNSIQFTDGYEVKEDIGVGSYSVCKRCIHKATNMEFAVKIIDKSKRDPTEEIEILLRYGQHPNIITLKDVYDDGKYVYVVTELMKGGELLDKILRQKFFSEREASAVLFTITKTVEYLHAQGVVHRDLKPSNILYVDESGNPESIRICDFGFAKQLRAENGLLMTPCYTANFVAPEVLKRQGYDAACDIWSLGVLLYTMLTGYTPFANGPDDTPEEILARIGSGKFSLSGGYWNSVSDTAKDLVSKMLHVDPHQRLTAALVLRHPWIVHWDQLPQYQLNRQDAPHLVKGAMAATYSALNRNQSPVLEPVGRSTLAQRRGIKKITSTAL

On to `COc1ccc(-c2nn3ncccc3c2-c2ccnc(Nc3ccc(Cl)c(C(F)(F)F)c3)n2)cc1`, for which the inhibition was 4.34% in test [1]; 2.86% in test [2]; 3.78% in [3]; 0.21% in test [4]; 0.97% in test [5]; 0.9% in [6]. Besides, the inhibition came out at 2.46% in test [7]; 0.84% in test [8]; 3.14% in test [9]; 1.25% in test [10]; 0.16% in test [11]; 0.42% in test [12]. Moreover, the inhibition in test [13] came out at 5.75%; in test [14], 1.97%; in [15] it was 4.11%; in test [16], 1.72%; in test [17], 3.67%; in [18], 0.41%. The results for the inhibition in [19] and in test [20] were 2.22% and 0.23%, respectively.
Regarding `CN(C)c1cc2c(Nc3ccc4nc(Cc5ccccc5)[nH]c4c3)ncnc2cn1`, the inhibition was 5.15% in [1]; 5.52% in [2]; 6.09% in [3]; 5.01% in [4]; 6.25% in test [5]; 2.1% in test [6]. Besides, the inhibition in test [7] worked out at 4.22%; in test [8], 2.16%; in test [9], 2.25%; in test [10] it was 5.7%; in [11], 2.36%; in test [12], 3.17%. Also, the inhibition in [13] stood at 5.65%; in test [14], 2.97%; in test [15] it was 4.02%; in test [16], 2.23%; in test [17] it was 2.55%; in [18] it was 2.08%. Moreover, the inhibition in test [19] was determined as 3.2%; in [20] it was 2.02%.
On to `COc1cc2ncn(-c3cc(OCc4ccccc4C(F)(F)F)c(C(N)=O)s3)c2cc1OC`, for which the inhibition in test [1] was -1.87%; in [2], 0.67%; in test [3], -0.49%; in test [4], 2.93%; in test [5], 0.86%; in test [6], 1.68%. The inhibition in [7] came out at 1.12%; in test [8], 1.89%; in [9], 2.8%; in test [10] it was 1.68%; in test [11] it was 4.31%; in test [12], 3.56%. The inhibition is 8.03% in [13]; 0.65% in [14]; 9.54% in test [15]; -0.02% in test [16]; 11.1% in test [17]; 2.5% in test [18]. The inhibition in test [19] worked out at 8.42%; in test [20], 3.37%.

Usually inhibition stands for the drop in the measured response relative to a control, in per cent.
